About 7,900 targets were measured; listed, in parts, are those with a hit and a random draw of the rest. About 0.6% of all pairs of compound and target were hits. A number with no mark means an inactive call.
Key:
Assay in all cases: log2 fold change, soluble protein after heating vs DMSO (PISA); higher = thermal stabilisation; K562 cells, 10 uM, 30 min; active = over 0.2 and 3.5 SD of the protein, either way, in both replicates (recomputed)
erlotinib = compound: C#Cc1cccc(Nc2ncnc3cc(OCCOC)c(OCCOC)cc23)c1 [erlotinib]
Outline: (§1)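 Aliquots of K562 cells (2×10^6 cells/mL) treated with 10 μM compound for 30 min were heated for 3 min over 48°C-58°C. After pooling and extraction in PBS with 0.5% NP-40 at 4°C, soluble protein from a 21,000xg, 90 min spin was quantified by TMTpro 16plex LC-MS/MS with channel sums equalised. Thermal stability is expressed against control samples, from duplicates, as a log2 fold change.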

[1] = compound: C/C(=N\NC(=O)C1=CC(=CC=C1)S(=O)(=O)N2CCOCC2)/C3=C(C=CC(=C3)Cl)O
Outline: as §1

[2] = compound: C1=CC(=C(C=C1Cl)C2=NC3=NC=CN=C3C(=N2)NC4=CC=NC=C4)F
Outline: as §1

[3] = compound: C1=CC(=CC=C1C2=NC3=C(N2)C=C(C=C3)C(=O)N)OC4=CC=C(C=C4)Cl
Outline: as §1

[4] = compound: C1=CC2=C(C=CC(=C2)/C=C\3/C(=O)NC(=NCC4=CC=CS4)S3)N=C1
Outline: as §1

[5] = compound: C1=CC2=NC=CN=C2C=C1/C=C/3\C(=O)NC(=O)S3
Outline: as §1

[6] = compound: C1=CC=C(C=C1)C2=NC(=C(N2)C3=CC=NC=C3)C4=CC(=C(C=C4)Cl)O
Outline: as §1

[7] = compound: C1=CC=C2C(=C1)C3=NNC4=CC=CC(=C43)C2=O
Outline: as §1

[8] = compound: C1CCN(C1)C(=O)NC2=CC=CC(=C2)NC3=NC=C(C(=N3)NCCC4=CN=CN4)Br
Outline: as §1

[9] = compound: C1CN(CCC1(CC2=CC=C(C=C2)Cl)N)C3=NC=NC4=C3C=CN4
Outline: as §1

UniProt P53680, sequence (P53680 whole entry, looked up): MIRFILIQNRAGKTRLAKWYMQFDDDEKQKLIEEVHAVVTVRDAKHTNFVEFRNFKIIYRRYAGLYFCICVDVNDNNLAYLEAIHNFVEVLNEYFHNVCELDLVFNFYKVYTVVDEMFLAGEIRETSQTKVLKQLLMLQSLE
UniProt P56385, sequence (P56385 whole entry, looked up): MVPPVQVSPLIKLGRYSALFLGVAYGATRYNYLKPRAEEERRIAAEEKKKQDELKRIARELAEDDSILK
UniProt Q9UBL3, sequence (Q9UBL3 whole entry, looked up): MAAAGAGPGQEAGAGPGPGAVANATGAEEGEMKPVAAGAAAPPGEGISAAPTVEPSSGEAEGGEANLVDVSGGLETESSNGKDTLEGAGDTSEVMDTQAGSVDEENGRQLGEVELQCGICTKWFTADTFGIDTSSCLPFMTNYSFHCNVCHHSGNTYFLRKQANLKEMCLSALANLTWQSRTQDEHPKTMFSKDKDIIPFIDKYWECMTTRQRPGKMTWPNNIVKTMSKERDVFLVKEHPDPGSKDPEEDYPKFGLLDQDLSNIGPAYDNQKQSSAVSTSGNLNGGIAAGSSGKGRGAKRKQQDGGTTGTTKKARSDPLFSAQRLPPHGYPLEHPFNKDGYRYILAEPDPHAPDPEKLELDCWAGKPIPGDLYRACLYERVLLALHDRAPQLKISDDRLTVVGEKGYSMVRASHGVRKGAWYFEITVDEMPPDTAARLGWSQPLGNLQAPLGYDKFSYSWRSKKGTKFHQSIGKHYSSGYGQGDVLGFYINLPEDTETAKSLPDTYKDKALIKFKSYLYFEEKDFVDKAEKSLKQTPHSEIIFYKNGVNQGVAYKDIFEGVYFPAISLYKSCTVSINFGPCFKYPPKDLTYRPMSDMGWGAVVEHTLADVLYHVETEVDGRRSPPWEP
UniProt Q8TDN6, sequence (Q8TDN6 whole entry, looked up): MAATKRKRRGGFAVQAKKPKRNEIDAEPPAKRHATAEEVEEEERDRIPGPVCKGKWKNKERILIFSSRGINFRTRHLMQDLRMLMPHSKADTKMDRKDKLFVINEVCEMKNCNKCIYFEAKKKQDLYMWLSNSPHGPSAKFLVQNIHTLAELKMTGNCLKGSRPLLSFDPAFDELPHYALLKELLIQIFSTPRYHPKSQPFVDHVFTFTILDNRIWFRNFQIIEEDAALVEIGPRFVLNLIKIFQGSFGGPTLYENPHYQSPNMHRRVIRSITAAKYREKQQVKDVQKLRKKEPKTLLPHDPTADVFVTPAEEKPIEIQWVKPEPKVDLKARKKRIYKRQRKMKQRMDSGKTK
UniProt Q8N6T3, sequence (Q8N6T3 whole entry, looked up): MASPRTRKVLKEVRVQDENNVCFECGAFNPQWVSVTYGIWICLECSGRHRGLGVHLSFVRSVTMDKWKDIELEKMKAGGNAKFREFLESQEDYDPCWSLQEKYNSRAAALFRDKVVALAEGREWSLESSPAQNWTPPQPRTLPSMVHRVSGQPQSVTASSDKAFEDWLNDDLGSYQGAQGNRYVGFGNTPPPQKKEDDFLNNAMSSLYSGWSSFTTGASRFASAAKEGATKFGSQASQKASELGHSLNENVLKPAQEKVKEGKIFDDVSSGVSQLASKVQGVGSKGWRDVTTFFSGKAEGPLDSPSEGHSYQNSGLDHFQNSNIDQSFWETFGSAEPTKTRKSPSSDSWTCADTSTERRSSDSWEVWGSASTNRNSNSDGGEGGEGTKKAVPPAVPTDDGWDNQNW
UniProt Q16864, sequence (Q16864 whole entry, looked up): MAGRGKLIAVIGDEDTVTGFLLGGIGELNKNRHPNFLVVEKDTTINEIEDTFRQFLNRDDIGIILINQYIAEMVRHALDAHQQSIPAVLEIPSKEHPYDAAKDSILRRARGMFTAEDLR
UniProt O14981, sequence (O14981 whole entry, looked up): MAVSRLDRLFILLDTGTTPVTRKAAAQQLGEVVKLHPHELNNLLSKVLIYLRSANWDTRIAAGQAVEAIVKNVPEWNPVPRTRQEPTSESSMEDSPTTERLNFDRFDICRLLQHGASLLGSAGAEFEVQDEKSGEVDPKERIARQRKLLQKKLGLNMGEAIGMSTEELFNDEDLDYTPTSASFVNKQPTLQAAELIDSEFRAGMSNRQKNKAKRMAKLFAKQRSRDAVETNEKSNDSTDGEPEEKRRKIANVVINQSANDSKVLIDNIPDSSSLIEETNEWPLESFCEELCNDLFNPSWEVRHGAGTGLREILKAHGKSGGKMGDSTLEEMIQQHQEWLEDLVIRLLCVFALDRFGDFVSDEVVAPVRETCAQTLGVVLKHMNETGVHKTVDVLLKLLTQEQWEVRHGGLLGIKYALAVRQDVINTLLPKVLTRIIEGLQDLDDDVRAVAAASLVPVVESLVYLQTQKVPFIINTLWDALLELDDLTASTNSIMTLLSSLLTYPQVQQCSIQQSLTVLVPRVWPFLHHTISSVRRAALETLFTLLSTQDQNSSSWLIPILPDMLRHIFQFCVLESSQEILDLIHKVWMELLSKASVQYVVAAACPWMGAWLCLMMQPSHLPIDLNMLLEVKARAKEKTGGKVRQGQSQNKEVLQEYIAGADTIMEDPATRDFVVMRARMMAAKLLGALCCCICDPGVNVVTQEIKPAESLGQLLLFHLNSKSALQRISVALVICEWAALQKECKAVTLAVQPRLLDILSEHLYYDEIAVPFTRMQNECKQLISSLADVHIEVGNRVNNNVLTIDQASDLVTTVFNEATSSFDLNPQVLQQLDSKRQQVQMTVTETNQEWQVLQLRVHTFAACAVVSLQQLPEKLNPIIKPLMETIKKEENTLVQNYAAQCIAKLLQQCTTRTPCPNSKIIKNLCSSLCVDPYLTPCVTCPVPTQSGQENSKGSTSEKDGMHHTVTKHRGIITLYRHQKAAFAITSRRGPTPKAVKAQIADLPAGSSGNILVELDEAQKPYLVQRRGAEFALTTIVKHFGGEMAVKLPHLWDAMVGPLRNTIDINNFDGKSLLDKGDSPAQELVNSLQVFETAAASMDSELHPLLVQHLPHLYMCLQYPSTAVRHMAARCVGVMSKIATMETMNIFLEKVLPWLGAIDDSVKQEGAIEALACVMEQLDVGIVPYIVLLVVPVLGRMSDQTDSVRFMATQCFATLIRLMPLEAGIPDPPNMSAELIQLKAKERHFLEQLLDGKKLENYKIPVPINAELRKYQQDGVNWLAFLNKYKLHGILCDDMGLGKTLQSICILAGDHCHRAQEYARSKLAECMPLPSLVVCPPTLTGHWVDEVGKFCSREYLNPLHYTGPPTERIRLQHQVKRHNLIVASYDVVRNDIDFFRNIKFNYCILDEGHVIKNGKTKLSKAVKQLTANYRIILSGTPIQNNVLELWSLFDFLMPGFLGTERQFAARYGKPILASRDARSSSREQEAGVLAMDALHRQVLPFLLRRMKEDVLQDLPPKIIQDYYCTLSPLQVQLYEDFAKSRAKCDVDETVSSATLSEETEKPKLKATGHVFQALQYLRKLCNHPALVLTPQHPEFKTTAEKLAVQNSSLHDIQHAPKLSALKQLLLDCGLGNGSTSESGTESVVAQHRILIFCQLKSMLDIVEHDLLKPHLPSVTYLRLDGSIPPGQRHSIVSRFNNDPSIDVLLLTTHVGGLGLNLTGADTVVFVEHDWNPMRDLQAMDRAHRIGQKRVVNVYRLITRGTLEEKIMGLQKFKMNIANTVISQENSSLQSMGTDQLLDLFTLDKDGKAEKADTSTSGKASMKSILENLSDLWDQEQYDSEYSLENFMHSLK
UniProt Q9NWB6, sequence (Q9NWB6 whole entry, looked up): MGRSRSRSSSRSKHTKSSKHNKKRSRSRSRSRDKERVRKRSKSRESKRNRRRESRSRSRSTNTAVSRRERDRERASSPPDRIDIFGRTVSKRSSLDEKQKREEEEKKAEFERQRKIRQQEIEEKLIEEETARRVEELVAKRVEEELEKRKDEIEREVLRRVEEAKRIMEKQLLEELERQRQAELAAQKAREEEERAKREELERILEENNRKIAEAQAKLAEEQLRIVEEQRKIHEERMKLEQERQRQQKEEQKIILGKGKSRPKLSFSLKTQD
UniProt O60566, sequence (O60566 whole entry, looked up): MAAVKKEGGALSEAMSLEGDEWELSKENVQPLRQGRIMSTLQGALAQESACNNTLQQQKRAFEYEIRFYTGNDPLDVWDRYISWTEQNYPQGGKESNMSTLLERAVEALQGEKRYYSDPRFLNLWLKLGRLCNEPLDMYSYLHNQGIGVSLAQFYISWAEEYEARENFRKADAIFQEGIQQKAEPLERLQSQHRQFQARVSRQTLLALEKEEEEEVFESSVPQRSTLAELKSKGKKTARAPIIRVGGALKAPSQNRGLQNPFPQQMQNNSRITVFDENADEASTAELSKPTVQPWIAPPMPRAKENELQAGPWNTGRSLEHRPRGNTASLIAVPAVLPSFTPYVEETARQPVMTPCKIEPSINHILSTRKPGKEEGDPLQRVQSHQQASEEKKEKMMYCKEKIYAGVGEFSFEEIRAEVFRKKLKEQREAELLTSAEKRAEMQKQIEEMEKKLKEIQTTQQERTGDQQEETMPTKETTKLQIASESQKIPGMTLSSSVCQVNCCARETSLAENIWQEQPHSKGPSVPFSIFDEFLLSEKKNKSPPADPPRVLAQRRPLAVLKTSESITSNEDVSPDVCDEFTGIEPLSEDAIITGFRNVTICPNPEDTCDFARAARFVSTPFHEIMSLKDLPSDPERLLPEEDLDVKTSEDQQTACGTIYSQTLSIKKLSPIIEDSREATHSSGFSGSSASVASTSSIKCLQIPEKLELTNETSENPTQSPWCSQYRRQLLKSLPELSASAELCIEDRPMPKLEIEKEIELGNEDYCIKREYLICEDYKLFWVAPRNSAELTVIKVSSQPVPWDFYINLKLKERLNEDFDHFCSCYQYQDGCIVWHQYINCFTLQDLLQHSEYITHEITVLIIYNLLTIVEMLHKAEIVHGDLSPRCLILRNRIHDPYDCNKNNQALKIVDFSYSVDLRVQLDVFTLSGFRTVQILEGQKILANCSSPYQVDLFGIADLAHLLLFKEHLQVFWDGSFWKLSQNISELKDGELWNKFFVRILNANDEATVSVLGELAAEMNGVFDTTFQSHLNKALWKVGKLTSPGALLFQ

Target | log2 fold change (erlotinib) | log2 fold change [1] | log2 fold change [2] | log2 fold change [3] | log2 fold change [4] | log2 fold change [5] | log2 fold change [6] | log2 fold change [7] | log2 fold change [8] | log2 fold change [9]
ARL1 (UniProt P40616) | 0.049 | 0.063 | 0.072 | -0.091 | 0.027 | -0.028 | 0.13 | 0.084 | -0.076 | 0.055
AGAP3 isoform 4 (UniProt Q96P47) | 0.11 | 0 | -0.078 | -0.062 | 0.017 | 0.183 | -0.024 | -0.082 | -0.075 | 0.127
ACSL5 isoform 3 (UniProt Q9ULC5) | 0.044 | 0.039 | -0.021 | 0.028 | -0.029 | -0.011 | -0.007 | 0.047 | -0.003 | 0.061
ARL6IP6 (UniProt Q8N6S5) | 0.064 | 0.116 | -0.102 | 0.034 | -0.006 | 0.001 | 0.201 | -0.087 | 0.01 | -0.036
AKR1C2 (UniProt P52895) | 0.07 | 0.014 | -0.101 | -0.092 | 0.001 | 0.085 | 0.292 | -0.038 | 0.044 | -0.028
ATP5ME (UniProt P56385) | 0.013 | 0.037 | 0.136 | -0.007 | 0.085 | 0.051 | 0.023 | 0.002 | -0.051 | 0.013
BTAF1 (UniProt O14981) | 0.04 | 0.078 | 0.072 | 0.005 | 0.048 | -0.006 | -0.038 | -0.032 | 0.011 | 0.05
ASB6 (UniProt Q9NWX5) | -0.024 | -0.603 (active) | -0.263 | -0.067 | 0.184 | -0.084 | 0.101 | -0.032 |  | 
ALDH18A1 (UniProt P54886) | 0.016 | 0.092 | 0.089 | -0.084 | -0.007 | -0.204 | -0.093 | -0.091 | -0.015 | -0.057
BUB1B isoform 3 (UniProt O60566) | 0.019 | 0.054 | -0.049 | -0.031 | 0.157 | 0.052 | 0.037 | -0.038 | -0.031 | -0.095
ACBD6 (UniProt Q9BR61) | 0.056 | -0.031 | 0.134 | 0.108 | 0.007 | 0.011 | -0.078 | 0.073 | -0.186 | -0.216
BRIX1 (UniProt Q8TDN6) | -0.093 | -0.05 | -0.415 | -0.089 | 0.003 | 0.046 | -0.046 | -0.167 | 0.017 | -0.387
BID isoform 2 (UniProt P55957) | 0.026 | 0.006 | 0.014 | 0.052 | -0.04 | 0.012 | -0.03 | 0.028 | -0.05 | 0.034
ASS1 (UniProt P00966) | 0.059 | 0.301 (active) | -0.05 | 0.008 | -0.003 | 0.036 | 0.012 | 0.118 | 0.103 | -0.037
BYSL (UniProt Q13895) | -0.009 | 0.014 | -0.05 | -0.006 | -0.046 | 0.027 | -0.018 | 0.075 | -0.042 | -0.289
ATP6V1F isoform 2 (UniProt Q16864) | -0.049 | -0.017 | 0.232 | 0.077 | 0.04 | 0.189 | -0.017 | -0.024 | -0.066 | -0.222
B4GALT1 (UniProt P15291) | -0.095 | 0.07 | -0.018 | 0.047 | -0.033 | 0.07 | -0.035 | 0.024 | -0.078 | 0.017
AGPS (UniProt O00116) | 0.046 | 0.055 | 0.092 | 0.256 (active) | 0.055 | 0.031 | 0.175 | 0.043 | -0.01 | 0.077
ATP6AP1 (UniProt Q15904) | -0.009 | -0.031 | -0.036 | 0.029 | -0.08 | -0.022 | -0.128 | -0.004 | 0.01 | -0.079
ATP9B (UniProt O43861) | 0.406 (active) | 0.099 | 0.01 | -0.132 | -0.029 | -0.045 | 0.033 | -0.038 | 0.027 | -0.064
ARGLU1 (UniProt Q9NWB6) | 0.016 | 0.052 | -0.183 | 0.115 | -0.38 (active) | 0.014 | -0.125 | -0.235 | -0.02 | -0.232
AP2S1 (UniProt P53680) | -0.1 | 0.148 | -0.056 | -0.018 | 0.052 | 0.013 | -0.011 | -0.27 (active) | -0.354 (active) | -0.003
ASH2L (UniProt Q9UBL3) | -0.021 | 0.025 | 0.019 | -0.062 | -0.012 | 0.022 | 0.001 | -0.029 | -0.004 | 0.052
ANKZF1 (UniProt Q9H8Y5) | 0.142 | 0.032 | -0.141 | 0 | 0.015 | -0.108 | -0.035 | -0.039 | 0.057 | -0.022
ARFGAP1 (UniProt Q8N6T3) | -0.017 | 0.131 | 0.086 | -0.072 | -0.017 | -0.018 | -0.069 | 0.035 | -0.037 | 0.001
AARSD1 isoform 3 (UniProt Q9BTE6) | 0.05 | -0.736 (active) | 0.113 | -0.014 | -0.027 | 0.008 | -0.015 | 0.053 | -0.006 | -0.086
ACTR1B (UniProt P42025) | -0.13 | -0.048 | -0.145 | 0.041 | 0.02 | 0.002 | -0.037 | -0.017 | -0.02 | 0.011

Source: the supplement of paper PMC10849652
